# According to PubChem BioAssay (EPA / NIEHS):
# Several values for one entry are separate records, joined by “and”; a condition that tells them apart may be missing. Equal values may be shown once. Activity calls are given as the source filed them. Rule for the calls: active = hit-call score of the fitted dose curve at least 0.9, where 1 is the maximum; inactive = score below 0.9.
# Read-out: not listed separately
# Experiment: BSK_SAg_PBMCCytotoxicity: PBMC Cytotoxicity Assessment in the BioMAP Diversity Plus: SAg Assay (AID 2283093);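 note: PBMC viability measured as Alamar Blue reduction fluorescence at 546/580 nm; fitted both ways against DMSO so a hit may be loss or gain of signal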;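 for AC50: PBMC superantigen activated with SEB plus TSST-1 one hour after compound addition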
# Conditions: primary human HUVEC with PBMC
# Procedure, shortened: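 Compound added to 75,000 PBMC/well for 1 h; SEB and TSST-1 then added at 20 ng/mL final each; 90 h incubation; Alamar Blue 6 h; read 546/580 nm ex/em. Activity fitted bidirectionally relative to DMSO baseline.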
SMILES,outcome,AC50
Cc1ccc2n[nH]nc2c1,inactive,–
CCCCCCCCC=O,inactive,–
OC[C@H]1O[C@H](O[C@]2(CCl)O[C@H](CCl)[C@@H](O)[C@@H]2O)[C@H](O)[C@@H](O)[C@H]1Cl,inactive,–
COC(=O)c1ccc(C)cc1,inactive,–
O=C1OC2(c3cc(Br)c(O)c(Br)c3Oc3c2cc(Br)c(O)c3Br)c2c(Cl)c(Cl)c(Cl)c(Cl)c21,–,23.5 µM (active)
CC(=O)Nc1ccccc1O,inactive,–
CC(=O)OCCC(C)CC(C)(C)C (stereo unspecified),inactive,–
COc1cc(C=O)ccc1OC(=O)C(C)C,inactive,–
CCc1c(C)cc(N)c(CC)c1N,inactive,–
CCCCC(CC)COC(=O)/C=C\C(=O)OCC(CC)CCCC (stereo unspecified),inactive,–
CC(=O)[C@H]1CC[C@H]2[C@@H]3CC=C4C[C@@H](O)CC[C@]4(C)[C@H]3CC[C@]12C,–,6.25 µM (active) and 7.57 µM (active)
CCCCCCCCCC=O,inactive,–
O=P(c1ccccc1)(c1ccccc1)c1ccccc1,inactive,–
C=C(C)C(=O)O[C@H]1C[C@@H]2CC[C@@]1(C)C2(C)C,–,33.1 µM (active)
CCn1c2ccccc2c2cc(N)ccc21,inactive,–
CC(C)Oc1ccccc1O,inactive,–
N#Cc1ccc(CC(=NNC(=O)Nc2ccc(OC(F)(F)F)cc2)c2cccc(C(F)(F)F)c2)cc1,inactive,–
CCCCC/C=C/C=C/C=O,–,20 µM (active)
CCC(=O)OCc1ccccc1,inactive,–
O=[N+]([O-])c1cc(C(F)(F)F)ccc1Cl,inactive,–
C=CCOC(=O)CCC1CCCCC1,inactive,–
CC(=O)O[C@]1(C(C)=O)CC[C@H]2[C@@H]3C[C@H](C)C4=CC(=O)CC[C@]4(C)[C@H]3CC[C@@]21C,inactive,–
c1ccc2sc(SN(C3CCCCC3)C3CCCCC3)nc2c1,–,5.28 µM (active)

# Read-out: Interleukin-8 (IL8), CXCL8 (gene 3576)
# Experiment: BSK_SAg_IL8: BioMAP Diversity Plus: SAg Assay for Interleukin-8 (IL8) Biomarker Activity (AID 2283094)
# Conditions: primary human HUVEC with PBMC; actives raise or lower the signal
# Procedure, shortened: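 ELISA read-out of IL-8 in a primary human vascular co-culture (umbilical vein endothelium plus PBMC), taken 24 h after compound addition. Values derive from bidirectional fits against DMSO negative controls.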
SMILES,outcome,AC50
Cc1ccc2n[nH]nc2c1,inactive,–
CCCCCCCCC=O,inactive,–
OC[C@H]1O[C@H](O[C@]2(CCl)O[C@H](CCl)[C@@H](O)[C@@H]2O)[C@H](O)[C@@H](O)[C@H]1Cl,inactive,–
COC(=O)c1ccc(C)cc1,inactive,–
O=C1OC2(c3cc(Br)c(O)c(Br)c3Oc3c2cc(Br)c(O)c3Br)c2c(Cl)c(Cl)c(Cl)c(Cl)c21,inactive,–
CC(=O)Nc1ccccc1O,inactive,–
CC(=O)OCCC(C)CC(C)(C)C (stereo unspecified),inactive,–
COc1cc(C=O)ccc1OC(=O)C(C)C,inactive,–
CCc1c(C)cc(N)c(CC)c1N,inactive,–
CCCCC(CC)COC(=O)/C=C\C(=O)OCC(CC)CCCC (stereo unspecified),inactive,–
CC(=O)[C@H]1CC[C@H]2[C@@H]3CC=C4C[C@@H](O)CC[C@]4(C)[C@H]3CC[C@]12C,inactive,–
CCCCCCCCCC=O,inactive,–
O=P(c1ccccc1)(c1ccccc1)c1ccccc1,inactive,–
C=C(C)C(=O)O[C@H]1C[C@@H]2CC[C@@]1(C)C2(C)C,–,35.3 µM (active)
CCn1c2ccccc2c2cc(N)ccc21,–,0.0208 µM (active)
CC(C)Oc1ccccc1O,inactive,–
N#Cc1ccc(CC(=NNC(=O)Nc2ccc(OC(F)(F)F)cc2)c2cccc(C(F)(F)F)c2)cc1,inactive,–
CCCCC/C=C/C=C/C=O,–,20 µM (active)
CCC(=O)OCc1ccccc1,inactive,–
O=[N+]([O-])c1cc(C(F)(F)F)ccc1Cl,inactive,–
C=CCOC(=O)CCC1CCCCC1,inactive,–
CC(=O)O[C@]1(C(C)=O)CC[C@H]2[C@@H]3C[C@H](C)C4=CC(=O)CC[C@]4(C)[C@H]3CC[C@@]21C,inactive,–
c1ccc2sc(SN(C3CCCCC3)C3CCCCC3)nc2c1,–,3.23 µM (active)
